For orientation: inhibition means the relative decrease from the control value, in per cent.

The nature of assay [1]: yeast TOR pathway RPL19A-GFP modulators, primary screen, cell-based, S. cerevisiae, multiplex flow cytometry (AID 1862; in the data active = percent of DMSO control GFP below about 86%;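 also: lower values mimic rapamycin by blocking the RPL19A rise seen in DMSO cells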). The conditions noted are these: S. cerevisiae RPL19A-GFP strain, flow cytometry fluorescence, 3 h; at 10 µM; stronger effect = lower value. For orientation: Flow cytometry measures light scatter and fluorescence of single cells or particles in a stream.
Assay [2] can be described thus: modulators of MEP2-GFP levels in yeast, primary screen, S. cerevisiae, multiplex flow cytometry (AID 1867).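 Also: median GFP channel fluorescence of barcode-gated MEP2-GFP cells measured by flow cytometry.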 The settings on record: S. cerevisiae MEP2-GFP strain, 3 h, at 10 µM, stronger effect = higher value, 100% means same as DMSO wells.
The nature of assay [3]: modulators of CIT2-GFP expression in yeast, primary screen, S. cerevisiae, GFP fusion, multiplex flow cytometry (AID 1870;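 active = percent response above a set limit, the screen-wide mean plus 3 SD, cut at about 130% in these data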;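 also: barcoded CIT2-GFP strain pooled with four other GFP strains with rapamycin as positive control; median GFP fluorescence per well over plate mean of DMSO wells so 100% = DMSO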). The settings on record: 3 h, at 10 µM, stronger effect = higher value.
A short description of assay [4]: modulators of LAP4-GFP expression in yeast, primary screen, S. cerevisiae, multiplex flow cytometry (AID 1873;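 active = GFP signal, as percent of the solvent control, above the screen mean plus 3 SD, about 149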). The settings on record: 3 h, at 10 µM, stronger effect = higher value.
Assay [5] is described as follows: modulators of AGP1-GFP expression in yeast TOR pathway, primary screen, cell-based, multiplex flow cytometry, S. cerevisiae (AID 1887;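 active = GFP signal above the screen-wide mean plus 3 SD, that is over about 124.5% of the solvent control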;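 also: AGP1-GFP fusion strain of S. cerevisiae within a five-strain barcoded multiplex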). The settings on record: 3 h, at 10 µM, stronger effect = higher value.
The nature of assay [6]: inhibitors of CD8+ T cell-vesicle binding, pilot screen, LFA-1/ICAM-1 modulator project, MLPCN validation set, flow cytometry (AID 2523;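 active = response below a set limit, under 55% cells CD8-positive and vesicle-bound, and CD8 cells' 90th-percentile brightness under 279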;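 as to vesicle binding response: mean PE anti-B7-1 fluorescence of CD8+ cells relative to row control; 100% = QL9-loaded vesicles with DMSO vehicle in the same plate row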). The conditions noted are these: 2C mouse CD8+ T cells, at 7 µM, stronger effect = lower value; double positive events: measured here: CD8+/vesicle+ event percentage.
The target in assay [7] is Integrin beta-1 (Homo sapiens) + Integrin alpha-4 (Homo sapiens) (UniProt P13612+P05556). As to the kind of experiment: inhibition of HUTS-21 binding to VLA-4, pilot screen, VLA-4 allosteric modulator project, U937 cells, HUTS-21 mAb, flow cytometry, validation set (AID 2674;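 active = inhibition above 50%, about 3 SD of the validation set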;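 also: antibody binding induced by the VLA-4 ligand LDV present at three times its Kd; 0% = LDV ligand with antibody and no compound and 100% = antibody without LDV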). The settings on record: HUTS-21 LIBS mAb binding, at 6.7 µM, stronger effect = higher value, binding induced by LDV ligand.

The nature of assay [8]: superoxide lowering in aged yeast cells, pilot screen, validation compound set (AID 2706;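 active = superoxide response below 65% of plate, a cut near 3 SD across the whole screen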;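 also: yeast exposed to compound for one week at 30 degrees C before staining; 100% = mean of all compound wells on the same plate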). The settings on record: S. cerevisiae aging, superoxide DHE fluorescence; at 10 µM; stronger effect = lower value.
Assay [9] deals with Beta-adrenergic receptor kinase 1 (Homo sapiens) (UniProt P25098). In words: GRK2 binders displacing RNA aptamer, biochemical, validation, human GRK2, bead flow cytometry (AID 488806;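 active = aptamer binding inhibition above 30%, about 3 SD of noise from non-fluorescent compounds; inactive = inhibition at or below 30%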). The settings on record: bead-bound GRK2, FAM-aptamer displacement, at 10 µM, stronger effect = higher value.
Assay [10] has as its target Beta-2 adrenergic receptor (Homo sapiens) (UniProt P07550). In words: beta2AR agonists driving receptor internalization, pilot screen, cell-based, FAP fluorogen, flow cytometry, validation set (AID 504459;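 active = percent response above 42, roughly 3 SD of non-fluorescent test compounds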;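 also: agonist-driven loss of surface beta2AR via internalization measured by FAP dye flow cytometry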). The settings on record: Am2.2-beta2AR cells, FAP surface receptor flow cytometry; at 10 µM; stronger effect = higher value.
Assay [11] addresses AP-2 complex subunit beta (Homo sapiens) (UniProt P63010). In words: inhibitors of arrestin peptide binding to AP2, pilot screen, biochemical, validation set, GST-AP2 beads, flow cytometry (AID 504541;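 active = inhibition above 54%, about 3 SD of non-fluorescent compounds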;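 also: AP2 carries R879A mutation and is captured from E. coli lysate; bead-bound FITC arrestin peptide fluorescence measuring arrestin peptide binding to AP2; 0% = DMSO wells and 100% = excess unlabeled arrestin peptide control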). The settings on record: FITC arrestin peptide, at 10 µM, stronger effect = higher value, AP2 beta2 appendage fragment, R879A mutant.
The nature of assay [12]: yeast V-ATPase proton transport modulators, S. cerevisiae, pHLuorin, HTS validation (AID 504600; in the data active = response above about 15%;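 also: plate controls were DMSO for no effect and reference compound for full effect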). The conditions noted are these: S. cerevisiae pHLuorin cytosolic pH, at 10 µM, stronger effect = higher value.
Assay [13] relates to anti-desmoglein-3 scFv antibody binding to human DSG3. In words: inhibitors of anti-DSG3 scFv binding to DSG3, pilot screen, biochemical, validation compound set, bead-based, flow cytometry (AID 588368;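 active = binding below the plate cutoff, the plate median minus 3 SD, with a reading above zero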;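 also: signal is the median channel fluorescence of bead-bound GFP antibody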). The conditions noted are these: Protein G beads, DSG3-Fc, scFv-GFP binding, at 10 µM, stronger effect = lower value.
Assay [14] can be described thus: inhibitors of fungal efflux pumps CDR1, CDR2, MDR1, pilot screen, validation compound set, multiplex, phenotypic (AID 588506;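 active = efflux inhibition above 0.42, the validation set average plus 4 SD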;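 also: Nile Red retained in cells so higher fluorescence means more efflux inhibition; 0 = negative control wells and 1 = enniatin B 25 µM full block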). The conditions noted are these: S. cerevisiae pump-expressing triplex, Nile Red efflux flow cytometry; at 10 µM; stronger effect = higher value; the pumps come from Candida albicans.
For assay [15], the target named is ATP-binding cassette sub-family B member 6 (Homo sapiens) (UniProt Q9NP58). As to the kind of experiment: ABCB6 transporter inhibitors, pilot screen, K562-ABCB6 cells, flow cytometry, validation set (AID 588550;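 active = inhibition above the screen-wide mean plus 3 SD, about 51%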;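 also: 0% = DMSO wells and 100% = benzethonium chloride 70 µM positive control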). The settings on record: K562-ABCB6 porphyrin accumulation, 1 h, at 10 µM, stronger effect = higher value.
Assay [16] is described as follows: promoters of myeloid differentiation in arrested cells, primary screen, cell-based, GFP/MAC1 double positive, flow cytometry, validation set (AID 588685;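 active = differentiation response of at least 50%, scaled between solvent and reference control, from cells with both markers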;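 also: compound exposure lasts four days before antibody staining and flow analysis; 0% = DMSO wells and 100% = 5 µM fulvestrant positive control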). The settings on record: ER-HoxA9 marrow cells, stronger effect = higher value, normalized: vehicle 0, fulvestrant 100.

Structures are written as SMILES. Results filed as inconclusive are left out. Active and inactive are the calls of the source.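 The calls were made as follows, unless noted: active = GFP response, as percent of the DMSO control, above the screen-wide mean plus 3 SD, about 139; inconclusive = no response measured because the compound's own fluorescence interfered; inactive = the rest.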

Beta-adrenergic receptor kinase 1 (Homo sapiens), sequence (P25098 whole entry, looked up): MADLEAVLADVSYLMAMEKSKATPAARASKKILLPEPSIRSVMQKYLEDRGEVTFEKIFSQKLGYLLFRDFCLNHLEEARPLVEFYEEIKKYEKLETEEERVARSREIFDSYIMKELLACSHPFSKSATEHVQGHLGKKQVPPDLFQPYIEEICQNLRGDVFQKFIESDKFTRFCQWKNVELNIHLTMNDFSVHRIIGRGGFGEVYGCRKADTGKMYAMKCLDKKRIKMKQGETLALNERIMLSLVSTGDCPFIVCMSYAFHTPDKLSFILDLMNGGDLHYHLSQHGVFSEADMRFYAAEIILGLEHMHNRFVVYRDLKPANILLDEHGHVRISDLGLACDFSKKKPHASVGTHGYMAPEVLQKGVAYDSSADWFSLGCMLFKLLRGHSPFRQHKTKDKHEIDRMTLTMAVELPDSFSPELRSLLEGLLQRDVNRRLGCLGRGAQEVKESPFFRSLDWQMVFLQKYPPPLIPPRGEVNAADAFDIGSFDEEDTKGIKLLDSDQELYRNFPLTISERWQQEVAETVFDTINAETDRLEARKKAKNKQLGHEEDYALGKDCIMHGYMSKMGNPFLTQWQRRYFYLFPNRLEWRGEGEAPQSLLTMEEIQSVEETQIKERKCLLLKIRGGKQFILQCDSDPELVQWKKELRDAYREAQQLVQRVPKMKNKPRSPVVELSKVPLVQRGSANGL
Integrin beta-1 (Homo sapiens) + Integrin alpha-4 (Homo sapiens), sequence (P05556 whole entry, looked up): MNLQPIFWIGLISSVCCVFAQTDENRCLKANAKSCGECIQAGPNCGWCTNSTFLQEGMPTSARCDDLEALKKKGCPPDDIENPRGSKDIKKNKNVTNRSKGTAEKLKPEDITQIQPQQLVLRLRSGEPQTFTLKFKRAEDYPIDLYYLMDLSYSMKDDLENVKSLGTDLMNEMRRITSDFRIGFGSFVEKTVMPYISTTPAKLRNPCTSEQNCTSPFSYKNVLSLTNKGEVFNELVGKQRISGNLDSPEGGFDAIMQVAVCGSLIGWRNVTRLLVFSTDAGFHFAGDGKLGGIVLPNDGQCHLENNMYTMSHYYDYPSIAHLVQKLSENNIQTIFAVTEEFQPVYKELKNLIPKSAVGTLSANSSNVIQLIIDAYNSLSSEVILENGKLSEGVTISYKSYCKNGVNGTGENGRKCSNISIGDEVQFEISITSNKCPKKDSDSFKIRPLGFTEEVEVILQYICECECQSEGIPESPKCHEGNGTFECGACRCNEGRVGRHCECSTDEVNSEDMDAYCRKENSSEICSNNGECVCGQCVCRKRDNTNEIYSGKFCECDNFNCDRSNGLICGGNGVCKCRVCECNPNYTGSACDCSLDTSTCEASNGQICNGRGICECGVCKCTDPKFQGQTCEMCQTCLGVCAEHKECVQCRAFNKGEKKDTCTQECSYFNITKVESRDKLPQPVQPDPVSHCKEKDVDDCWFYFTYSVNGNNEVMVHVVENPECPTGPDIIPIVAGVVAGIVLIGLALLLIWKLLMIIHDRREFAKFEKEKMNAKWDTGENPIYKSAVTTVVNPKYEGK
Integrin beta-1 (Homo sapiens) + Integrin alpha-4 (Homo sapiens), sequence (P13612 whole entry, looked up): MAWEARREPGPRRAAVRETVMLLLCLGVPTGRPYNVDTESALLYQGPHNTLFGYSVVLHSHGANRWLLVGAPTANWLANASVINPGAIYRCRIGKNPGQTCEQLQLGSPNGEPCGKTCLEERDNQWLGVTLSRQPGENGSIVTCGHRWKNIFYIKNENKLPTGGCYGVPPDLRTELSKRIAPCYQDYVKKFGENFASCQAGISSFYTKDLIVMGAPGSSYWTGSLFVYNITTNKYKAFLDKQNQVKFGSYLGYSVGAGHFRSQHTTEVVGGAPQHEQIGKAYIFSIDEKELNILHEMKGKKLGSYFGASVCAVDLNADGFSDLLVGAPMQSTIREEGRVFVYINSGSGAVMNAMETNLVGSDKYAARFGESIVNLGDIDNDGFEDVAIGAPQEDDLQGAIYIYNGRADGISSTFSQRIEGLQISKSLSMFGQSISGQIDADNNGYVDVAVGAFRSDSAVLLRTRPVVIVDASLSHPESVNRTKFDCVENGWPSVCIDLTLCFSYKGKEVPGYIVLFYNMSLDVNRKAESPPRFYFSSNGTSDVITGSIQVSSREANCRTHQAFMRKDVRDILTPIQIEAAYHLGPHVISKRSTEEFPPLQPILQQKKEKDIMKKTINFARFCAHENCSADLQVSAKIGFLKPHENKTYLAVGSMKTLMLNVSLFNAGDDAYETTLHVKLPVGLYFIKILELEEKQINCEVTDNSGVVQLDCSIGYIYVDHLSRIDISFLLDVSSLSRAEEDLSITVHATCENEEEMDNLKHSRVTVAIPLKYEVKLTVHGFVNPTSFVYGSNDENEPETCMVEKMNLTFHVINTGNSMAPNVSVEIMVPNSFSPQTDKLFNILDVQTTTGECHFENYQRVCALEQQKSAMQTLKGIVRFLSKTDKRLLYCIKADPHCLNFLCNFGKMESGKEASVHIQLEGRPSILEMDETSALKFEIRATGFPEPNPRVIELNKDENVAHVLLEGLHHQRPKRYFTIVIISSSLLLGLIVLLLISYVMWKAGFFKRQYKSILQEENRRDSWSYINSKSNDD
AP-2 complex subunit beta (Homo sapiens), sequence (P63010 whole entry, looked up, the tested form may be a part, one chain of several): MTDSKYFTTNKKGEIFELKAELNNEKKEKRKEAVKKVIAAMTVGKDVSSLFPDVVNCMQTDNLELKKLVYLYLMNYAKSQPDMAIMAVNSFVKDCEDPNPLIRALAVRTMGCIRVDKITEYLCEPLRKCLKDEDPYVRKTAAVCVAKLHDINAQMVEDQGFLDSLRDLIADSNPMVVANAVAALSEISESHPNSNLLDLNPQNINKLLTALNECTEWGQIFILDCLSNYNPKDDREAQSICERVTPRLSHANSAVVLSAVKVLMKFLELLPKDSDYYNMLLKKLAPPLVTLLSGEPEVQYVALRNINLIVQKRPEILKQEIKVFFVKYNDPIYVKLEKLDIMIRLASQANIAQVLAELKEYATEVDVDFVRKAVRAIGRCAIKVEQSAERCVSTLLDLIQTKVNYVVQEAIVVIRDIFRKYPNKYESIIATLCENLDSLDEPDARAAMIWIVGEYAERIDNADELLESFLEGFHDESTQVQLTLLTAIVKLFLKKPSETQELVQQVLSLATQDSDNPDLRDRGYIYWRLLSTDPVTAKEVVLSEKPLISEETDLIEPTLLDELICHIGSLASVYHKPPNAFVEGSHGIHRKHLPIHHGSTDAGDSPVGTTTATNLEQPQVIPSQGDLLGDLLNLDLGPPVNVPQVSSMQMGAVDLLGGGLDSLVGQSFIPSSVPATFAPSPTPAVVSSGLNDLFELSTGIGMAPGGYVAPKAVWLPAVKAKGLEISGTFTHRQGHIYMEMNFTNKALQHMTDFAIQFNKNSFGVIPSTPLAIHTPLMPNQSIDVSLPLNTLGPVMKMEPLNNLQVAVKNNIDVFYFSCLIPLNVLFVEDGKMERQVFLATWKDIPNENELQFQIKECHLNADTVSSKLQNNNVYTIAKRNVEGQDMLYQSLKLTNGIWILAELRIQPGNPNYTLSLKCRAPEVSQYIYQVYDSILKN
Beta-2 adrenergic receptor (Homo sapiens), sequence (P07550 whole entry, looked up): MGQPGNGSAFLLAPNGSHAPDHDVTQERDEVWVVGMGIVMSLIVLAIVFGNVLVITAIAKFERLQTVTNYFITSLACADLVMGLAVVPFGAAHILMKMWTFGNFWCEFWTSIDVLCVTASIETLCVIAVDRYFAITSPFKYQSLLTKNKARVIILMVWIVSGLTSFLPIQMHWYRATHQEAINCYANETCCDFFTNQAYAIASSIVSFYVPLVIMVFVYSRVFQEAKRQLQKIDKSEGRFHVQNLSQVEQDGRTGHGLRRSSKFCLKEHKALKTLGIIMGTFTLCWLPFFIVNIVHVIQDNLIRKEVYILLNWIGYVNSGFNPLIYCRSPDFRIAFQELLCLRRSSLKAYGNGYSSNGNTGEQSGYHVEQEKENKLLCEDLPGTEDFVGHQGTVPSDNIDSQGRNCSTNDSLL
ATP-binding cassette sub-family B member 6 (Homo sapiens), sequence (Q9NP58 whole entry, looked up): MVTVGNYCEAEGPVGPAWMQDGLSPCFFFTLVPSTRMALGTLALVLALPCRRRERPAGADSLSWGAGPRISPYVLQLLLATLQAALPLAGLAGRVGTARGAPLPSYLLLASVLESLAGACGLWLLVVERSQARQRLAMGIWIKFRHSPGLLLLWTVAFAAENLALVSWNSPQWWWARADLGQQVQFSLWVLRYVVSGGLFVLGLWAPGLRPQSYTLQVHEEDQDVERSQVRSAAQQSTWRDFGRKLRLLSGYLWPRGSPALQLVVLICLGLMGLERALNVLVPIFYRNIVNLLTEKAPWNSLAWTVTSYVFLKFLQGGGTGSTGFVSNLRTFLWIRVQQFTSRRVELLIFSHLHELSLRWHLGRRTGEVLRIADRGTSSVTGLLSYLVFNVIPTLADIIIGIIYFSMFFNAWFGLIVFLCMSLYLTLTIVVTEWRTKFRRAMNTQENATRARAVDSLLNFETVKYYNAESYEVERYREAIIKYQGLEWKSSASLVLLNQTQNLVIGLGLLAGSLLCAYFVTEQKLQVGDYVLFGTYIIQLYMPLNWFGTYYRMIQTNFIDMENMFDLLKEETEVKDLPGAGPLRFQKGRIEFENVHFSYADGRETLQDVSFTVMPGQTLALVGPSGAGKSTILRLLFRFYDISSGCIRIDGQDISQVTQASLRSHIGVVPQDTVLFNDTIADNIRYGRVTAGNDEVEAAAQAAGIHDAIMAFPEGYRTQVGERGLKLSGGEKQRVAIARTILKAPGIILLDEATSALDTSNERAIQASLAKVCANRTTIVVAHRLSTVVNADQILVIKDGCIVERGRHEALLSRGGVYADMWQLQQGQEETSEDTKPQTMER

On to `COc1ccc(C2NC(=O)c3ccccc3O2)c(OC)c1OC` (centres undefined), for which the percent of DMSO control GFP in assay [1] is 105% (inactive). For the same compound, the GFP response vs DMSO in assay [2] was 104% (inactive); in [4], 101% (inactive). For the same compound, the percent response of DMSO control in assay [3] is 111% (inactive). In [5], the GFP response, % of DMSO is 104% (inactive). Further, the double positive events in assay [6] was 61.2%. The vesicle binding response in assay [6] was 200% (inactive). Besides, the inhibition in assay [7] was -7.72% (inactive); in assay [11] it was -2.37% (inactive); in [15] it was 0% (inactive). Besides, in assay [8], the superoxide response (% of plate) is 89.7% (inactive). Further, the aptamer binding inhibition in [9] is 5% (inactive). The response in assay [10] was -12.7% (inactive); in assay [12], 1.87% (inactive). In addition, the binding (% of control) in assay [13] was 95.5% (inactive). In addition, the efflux inhibition (fraction of control) in [14] is 0.11 (inactive). In addition, the differentiation response in [16] was -1.71% (inactive).

As to `CCOc1ccc(C(NC(C)=O)c2ccc(OC)c(OC)c2)cc1` (centres undefined), the percent of DMSO control GFP in assay [1] was 99.8% (inactive). The GFP response vs DMSO in [2] was 104% (inactive); in assay [4], 101% (inactive). Moreover, in [3], the percent response of DMSO control was 99.3% (inactive). Also, the GFP response, % of DMSO in [5] is 100% (inactive). The same compound yielded a double positive events in assay [6] of 58.9%. Moreover, in [6], the vesicle binding response was 28% (inactive). Also, the inhibition in assay [7] is -20.4% (inactive); in [11] it was -21.1% (inactive); in assay [15], 8% (inactive). For the same compound, the superoxide response (% of plate) in [8] is 107% (inactive). Further, the aptamer binding inhibition in assay [9] is 5% (inactive). For the same compound, the values for the response in assay [10] and in assay [12] were -0.66% (inactive) and -0.46% (inactive), respectively. Also, in [13], the binding (% of control) is 99.2% (inactive). The efflux inhibition (fraction of control) in assay [14] was -0.63 (inactive). For the same compound, the differentiation response in assay [16] is 0% (inactive).

As for `CCc1oc2ccccc2c1C(=O)c1cc(Br)c(O)c(Br)c1`, the percent of DMSO control GFP in [1] was 92.2% (inactive). Also, the values for the GFP response vs DMSO in [2] and in [4] were 117% (inactive) and 78.1% (inactive), respectively. Further, in assay [3], the percent response of DMSO control is 106% (inactive). The GFP response, % of DMSO in assay [5] was 91% (inactive). In assay [6], this compound had a double positive events of 65.3%. The vesicle binding response in assay [6] was 165% (inactive). Also, the inhibition in assay [7] was 7.43% (inactive); in assay [11] it was -0.81% (inactive); in [15], 12% (inactive). Also, the superoxide response (% of plate) in assay [8] is 118% (inactive). The aptamer binding inhibition in assay [9] was 4% (inactive). In addition, the response was 2.6% (inactive) in assay [10] and 15.2% (active) in assay [12]. In assay [13], the binding (% of control) is 102% (inactive). Further, in assay [14], the efflux inhibition (fraction of control) is 0.01 (inactive). The differentiation response in assay [16] is 9.83% (inactive).

Consider `C=CCOc1ccc(C(=O)CC)cc1OC`, for which the percent of DMSO control GFP in assay [1] was 102% (inactive). Moreover, the GFP response vs DMSO is 105% (inactive) in [2] and 106% (inactive) in assay [4]. The percent response of DMSO control in assay [3] is 104% (inactive). The GFP response, % of DMSO in assay [5] was 98.6% (inactive). The same compound had a double positive events in assay [6] of 60%. Further, the vesicle binding response in assay [6] was 174% (inactive). The values for the inhibition in [7], in assay [11] and in assay [15] were 8.29% (inactive), -8.48% (inactive) and -4% (inactive), respectively. Further, in assay [8], the superoxide response (% of plate) was 103% (inactive). In addition, in [9], the aptamer binding inhibition is 1% (inactive). For the same compound, the response is 2.91% (inactive) in assay [10] and 9.51% (inactive) in [12]. For the same compound, the binding (% of control) in [13] is 106% (inactive). Further, in assay [14], the efflux inhibition (fraction of control) is 0.03 (inactive). For the same compound, the differentiation response in assay [16] is -6.03% (inactive).

In the case of `CC(C)c1cc(=O)oc2c3c4c(cc12)CCCN4CCC3`, the percent of DMSO control GFP in assay [1] is 104% (inactive). For the same compound, the results for the GFP response vs DMSO in assay [2] and in assay [4] were 99.6% (inactive) and 78.6% (inactive), respectively. Further, the percent response of DMSO control in [3] is 99.6% (inactive). Also, the GFP response, % of DMSO in assay [5] was 90.6% (inactive). Further, the double positive events in assay [6] was 59.3%. Moreover, the vesicle binding response in assay [6] was 145% (inactive). Moreover, in [8], the superoxide response (% of plate) was 97.7% (inactive). Also, in assay [9], the aptamer binding inhibition was 9% (inactive). In addition, the response was 46% (active) in assay [10] and 21.6% (active) in assay [12]. Besides, the inhibition in assay [11] was -43.1% (inactive); in assay [15] it was 2% (inactive). Further, the binding (% of control) in assay [13] was 98.7% (inactive). Moreover, the efflux inhibition (fraction of control) in assay [14] was 0.3 (inactive). Further, the differentiation response in assay [16] is -21.6% (inactive).
